In PubChem BioAssay (NCI):
The panel holds about 79,000 compounds, 15% with a hit somewhere; the sample as a whole holds those more often. Values without a mark were called inactive. Activity calls are given as the source filed them. No stated cut-off is given here; in the data, active means growth inhibition above about 70%; inactive means the rest.

assay: NCI Yeast Anticancer Drug Screen. Data for the bub3 strain (AID 167); settings: S. cerevisiae bub3 mutant strain, at 50.0 µM, hits give high values
In short: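 Part of a panel of yeast mutants defective in DNA damage repair or cell cycle regulation. Each strain is grown with compound, and inhibition is calculated relative to solvent-treated cultures.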

| Compound | growth inhibition |
| --- | --- |
| Nc1cccc(OCC(O)CN2CCN(c3ccccc3)CC2)c1 (stereo not given) | -1% |
| Clc1cc(Cl)c2ncccc2c1 | 17.8% |
| O=C(CSc1c2ccccc2nc2ccccc12)Nc1ccccc1-c1ccccc1NC(=O)CSc1c2ccccc2nc2ccccc12 | 19% |
| CCCCS(=O)(=O)c1ccc(Cl)cc1 | -3.9% |
| Cc1ccccc1N=C(N)Nc1ccccc1C | -38.7% |
| C=Cc1ccccc1NC(C(=O)O)c1ccccc1 (stereo not given) | 7.2% |
| CC(=O)Nc1c(C)ccc(C)c1C(=O)O | 13.8% |
| CC1(C)CC(C)(OC(=O)c2ccccc2)N=N1 (stereo not given) | 4.35% |
| CCOC(=O)c1ccc(C=O)cc1 | -5.8% |
| O=C(O)/C1=C/CCC(C(=O)O)CCC1 (stereo not given) | -12.5% |
| CC(=O)CCCC(CC(C)O)[Si](C)(C)C (stereo not given) | -8.45% |
| O=C(Oc1c(Cl)cc([N+](=O)[O-])cc1[N+](=O)[O-])Sc1ccccc1 | 99.5% (active) |
| CC(=O)c1cccc(N)c1 | -15.8% |
| CCC(=O)N1C(=O)C(C)C23c4ccccc4C(=O)N2CCCN13 (stereo not given) | 1.8% |
| O=C(N/N=C\c1c[nH]c2ccccc12)N/N=C/c1c[nH]c2ccccc12 | -3.45% |
| Cc1ccc(NC(=O)OCC(COc2ccc(Cl)cc2Cl)OC(=O)Nc2ccc(C)cc2)cc1 (stereo not given) | 11.2% |
| [Cu+2].[Cu+2].c1ccc2c(c1)-c1nc-2nc2[n-]c(nc3nc(nc4[n-]c(n1)c1ccccc41)-c1ccccc1-3)c1cc3c4nc5nc(nc6[n-]c(nc7nc(nc([n-]4)c3cc21)-c1ccccc1-7)c1ccccc61)-c1ccccc1-5 | -11.1% |
| Cc1cc2cccc(C)c2[nH]1 | 4.6% |
| NCCCN=c1ccc2c3c1c(O)c1c(O)ccc(=O)c1c3[nH]n2CCNCCO | 28.6% |
| CC(=O)c1ccccc1NC(=O)C(=O)C(C(=O)c1ccc2ccccc2c1)C1OC(=O)c2ccccc21 (stereo not given) | 4.85% |

| Compound | growth inhibition |
| --- | --- |
| CC(=O)OCC(=O)[C@@]1(O)CC[C@H]2[C@@H]3C[C@@H](C)[C@@]4(O)CC5(CC[C@]4(C)[C@H]3[C@@H](O)C[C@@]21C)OCC(C)(C)CO5 | -6.2% |
| CC(C)CC(NC(=O)C(O)C(N)Cc1ccccc1)C(=O)O (stereo not given) | 36% |
| CCCC(CN1CCCCC1)C(OC(=O)c1ccc(N)cc1)C(F)(F)F (stereo not given) | 67.5% |
| O=C(COc1ccccc1[N+](=O)[O-])Nc1cccnc1 | -3.25% |
| O=C1CCc2nc(=O)c3c4ccccc4ccc3n21 | -3.95% |
| CN(C)c1nc(=NCc2cccs2)ss1 | 60.5% |
| CNC(=S)SC(=S)NC | -1.75% |
| COc1cc(C)cc(O)c1C=O | -0.2% |
| CCOC(=O)C1C(c2cc(OC)c(OC)c(OC)c2)c2cc3c(cc2OC1(C)OC)OCO3 (stereo not given) | -5.25% |
| CCCCN1C(=O)C(=O)N(CCc2ccc(OC)c(OC)c2)C1=O | 1.35% |
| O=C(C(Cl)=C(N1CCOCC1)N1CCOCC1)C(Cl)Cl | -32.9% |
| CNC(=O)OCc1nc(SC(C)C)n(C)c1COC(=O)NC | -18.7% |
| CC(=O)OC1C(=O)OCC23CCC(C)=CC2OC2CC(OC(=O)/C=C/C=C/C(=O)OCCC1C)C3(C)C21CO1 (stereo not given) | -22.6% |
| Cc1ccc(S(=O)(=O)N2CCN(S(=O)(=O)c3ccc(C)cc3)CCN(S(=O)(=O)c3ccc(C)cc3)Cc3cc(Br)c(Br)cc3CN(S(=O)(=O)c3ccc(C)cc3)CC2)cc1 | -3.1% |
| CC(C)COC1=CC(=O)c2ccccc2C1=O | 35% |
| C(=Nc1ccccc1-c1ccccc1N=Cc1ccccc1)c1ccccc1 | -7.75% |
| COc1c(O)c(O)c2c(c1O)C(=O)c1cc(C)cc(O)c1C2=O | -30% |
| COc1cc(NCCCCCCN(C)C)c2ncccc2c1 | 5.8% |
| COc1cc2c(cc1OC)C1CCN3C(=O)CCC3[N+]1(C)CC2 (stereo not given) | 3.2% |
| c1ccc(-c2ccc(-c3c(-c4ccccc4)ccc(-c4ccccc4)c3-c3ccccc3)cc2)cc1 | -2.85% |

assay: NCI Yeast Anticancer Drug Screen. Data for the mlh1 rad18 strain (AID 175); settings: S. cerevisiae mlh1 rad18 strain growth inhibition; at 50.0 µM; hits give high values
In short: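 Steps: expose repair-defective yeast to compound; measure growth; express inhibition against vehicle-treated controls.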

| Compound | growth inhibition |
| --- | --- |
| Nc1cccc(OCC(O)CN2CCN(c3ccccc3)CC2)c1 (stereo not given) | 14.7% |
| Clc1cc(Cl)c2ncccc2c1 | 11.8% |
| O=C(CSc1c2ccccc2nc2ccccc12)Nc1ccccc1-c1ccccc1NC(=O)CSc1c2ccccc2nc2ccccc12 | 34.5% |
| CCCCS(=O)(=O)c1ccc(Cl)cc1 | 21.9% |
| Cc1ccccc1N=C(N)Nc1ccccc1C | -52.4% |
| C=Cc1ccccc1NC(C(=O)O)c1ccccc1 (stereo not given) | 1.35% |
| CC(=O)Nc1c(C)ccc(C)c1C(=O)O | 11.8% |
| CC1(C)CC(C)(OC(=O)c2ccccc2)N=N1 (stereo not given) | 11.1% |
| CCOC(=O)c1ccc(C=O)cc1 | -11.5% |
| O=C(O)/C1=C/CCC(C(=O)O)CCC1 (stereo not given) | 22.9% |
| CC(=O)CCCC(CC(C)O)[Si](C)(C)C (stereo not given) | -23.6% |
| O=C(Oc1c(Cl)cc([N+](=O)[O-])cc1[N+](=O)[O-])Sc1ccccc1 | 99.5% (active) |
| CC(=O)c1cccc(N)c1 | 3.1% |
| CCC(=O)N1C(=O)C(C)C23c4ccccc4C(=O)N2CCCN13 (stereo not given) | 15.8% |
| O=C(N/N=C\c1c[nH]c2ccccc12)N/N=C/c1c[nH]c2ccccc12 | -37.9% |
| Cc1ccc(NC(=O)OCC(COc2ccc(Cl)cc2Cl)OC(=O)Nc2ccc(C)cc2)cc1 (stereo not given) | 9.05% |
| [Cu+2].[Cu+2].c1ccc2c(c1)-c1nc-2nc2[n-]c(nc3nc(nc4[n-]c(n1)c1ccccc41)-c1ccccc1-3)c1cc3c4nc5nc(nc6[n-]c(nc7nc(nc([n-]4)c3cc21)-c1ccccc1-7)c1ccccc61)-c1ccccc1-5 | 11.3% |
| Cc1cc2cccc(C)c2[nH]1 | -9.2% |
| NCCCN=c1ccc2c3c1c(O)c1c(O)ccc(=O)c1c3[nH]n2CCNCCO | 36.2% |
| CC(=O)c1ccccc1NC(=O)C(=O)C(C(=O)c1ccc2ccccc2c1)C1OC(=O)c2ccccc21 (stereo not given) | 8.25% |

| Compound | growth inhibition |
| --- | --- |
| CC(=O)OCC(=O)[C@@]1(O)CC[C@H]2[C@@H]3C[C@@H](C)[C@@]4(O)CC5(CC[C@]4(C)[C@H]3[C@@H](O)C[C@@]21C)OCC(C)(C)CO5 | -11.2% |
| CC(C)CC(NC(=O)C(O)C(N)Cc1ccccc1)C(=O)O (stereo not given) | -21.7% |
| CCCC(CN1CCCCC1)C(OC(=O)c1ccc(N)cc1)C(F)(F)F (stereo not given) | 22.4% |
| O=C(COc1ccccc1[N+](=O)[O-])Nc1cccnc1 | 8.25% |
| O=C1CCc2nc(=O)c3c4ccccc4ccc3n21 | -0.2% |
| CN(C)c1nc(=NCc2cccs2)ss1 | 65.7% |
| CNC(=S)SC(=S)NC | 4.75% |
| COc1cc(C)cc(O)c1C=O | 3.45% |
| CCOC(=O)C1C(c2cc(OC)c(OC)c(OC)c2)c2cc3c(cc2OC1(C)OC)OCO3 (stereo not given) | 19.1% |
| CCCCN1C(=O)C(=O)N(CCc2ccc(OC)c(OC)c2)C1=O | 18.1% |
| O=C(C(Cl)=C(N1CCOCC1)N1CCOCC1)C(Cl)Cl | -34.6% |
| CNC(=O)OCc1nc(SC(C)C)n(C)c1COC(=O)NC | -28.1% |
| CC(=O)OC1C(=O)OCC23CCC(C)=CC2OC2CC(OC(=O)/C=C/C=C/C(=O)OCCC1C)C3(C)C21CO1 (stereo not given) | -19.6% |
| Cc1ccc(S(=O)(=O)N2CCN(S(=O)(=O)c3ccc(C)cc3)CCN(S(=O)(=O)c3ccc(C)cc3)Cc3cc(Br)c(Br)cc3CN(S(=O)(=O)c3ccc(C)cc3)CC2)cc1 | -10.3% |
| CC(C)COC1=CC(=O)c2ccccc2C1=O | -7% |
| C(=Nc1ccccc1-c1ccccc1N=Cc1ccccc1)c1ccccc1 | -17.9% |
| COc1c(O)c(O)c2c(c1O)C(=O)c1cc(C)cc(O)c1C2=O | -19.4% |
| COc1cc(NCCCCCCN(C)C)c2ncccc2c1 | -14.8% |
| COc1cc2c(cc1OC)C1CCN3C(=O)CCC3[N+]1(C)CC2 (stereo not given) | 8.7% |
| c1ccc(-c2ccc(-c3c(-c4ccccc4)ccc(-c4ccccc4)c3-c3ccccc3)cc2)cc1 | -1.4% |
